Only some compounds are listed: those with a hit (about 9% of all), similar ones and a draw of the others.
ALDH1A1 inh – blocks purified human ALDH1A1 activity | 220,000 compounds, 7.3% hits | P00352 | Potency, µM (doses to about 75.3 µM), without a hit: at the highest dose activity, negative = inhibition, usual class: inhibitors | Purified ALDH1A1, NADH fluorescence, propionaldehyde substrate;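 also: potency is read from the fitted curve at half-maximal effect; plate controls were no enzyme wells and a reference inhibitor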
Target sequence (P00352 whole entry, looked up): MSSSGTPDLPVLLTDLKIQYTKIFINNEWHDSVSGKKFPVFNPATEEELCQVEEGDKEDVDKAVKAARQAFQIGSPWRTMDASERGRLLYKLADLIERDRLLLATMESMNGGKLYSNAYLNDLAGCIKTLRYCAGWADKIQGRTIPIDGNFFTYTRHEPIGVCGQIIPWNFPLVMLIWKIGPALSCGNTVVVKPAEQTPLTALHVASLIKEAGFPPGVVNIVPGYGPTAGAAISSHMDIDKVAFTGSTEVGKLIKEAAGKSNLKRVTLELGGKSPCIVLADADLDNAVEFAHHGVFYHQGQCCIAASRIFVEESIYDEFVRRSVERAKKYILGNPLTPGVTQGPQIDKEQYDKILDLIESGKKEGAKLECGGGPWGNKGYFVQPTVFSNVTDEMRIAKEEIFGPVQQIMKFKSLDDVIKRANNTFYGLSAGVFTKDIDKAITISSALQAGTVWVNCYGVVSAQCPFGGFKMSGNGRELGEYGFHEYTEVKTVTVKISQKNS
IMPase inh – IMPase inhibition in cells. P97697. CHO-M1 cells, IP1 accumulation, HTRF TR-FRET ratio. inhibition (IP1 accumulation), % at 46.1 µM. 120,000 tested, under 10 active; active = well fitted curve in the direction sought with a large enough effect in the signal ratio, not every such curve was filed as active; inconclusive = small, poorly fitted or top-dose-only effect, or a change in a side signal; inactive = no such curve, though single readings can be large or run the other way; the % refers to the signal ratio;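 also: cells stimulated with carbachol in lithium chloride buffer; plate controls were DMSO basal wells for no effect and reference inhibitor wells for full effect; higher means more IMPase inhibition seen as more IP1 and lower FRET ratio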
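Elevated IP1 in lysates lowers TR-FRET signal (665/620 ratio and 620 channel reported). Cells were CHO-M1, given carbachol (50 uM as added) plus 50mM LiCl, pH 7.4, 30 min, 37C; compounds titrated up to 46 uM; AC50 by Hill equation.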
HPGD inh – inhibitors of human 15-hydroxyprostaglandin dehydrogenase (HPGD); P15428; purified HPGD, NADH fluorescence kinetic, PGE2 substrate; Potency, µM, without a hit: at the highest dose activity change, negative = inhibition, usual class: inhibitors; 150,000 compounds, 4.3% hits; AID 894; also: potency is read from the fitted curve at half-maximal effect
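NADH formation kinetics: reaction with 30 uM PGE2 and 1 mM NAD+ (final), 20 nM enzyme, Tris-HCl pH 8 with Tween 20, after 15 min compound preincubation at room temperature. Fluorescence change, last versus first of five reads.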
Starred values were filed as active, the others as inactive; ? = inconclusive; · = no result given. Unless noted, calls follow the shape of the dose curve; as a rule, active = well fitted inhibition curve with a large enough effect (not every such curve was filed as active); inconclusive = small, poorly fitted or top-dose-only effect, or another doubt; inactive = no such curve, though single readings can be large or run the other way. Unless noted, % is scaled to controls: 0 for no effect and ±100 for the full control effect.

SMILES	ALDH1A1 inh	IMPase inh	HPGD inh
Cc1ccc(S(=O)(=O)/N=C2/NC(=O)/C(=C/c3ccc(Br)o3)S2)cc1	-11%	·	14µM*
C=CCc1ccc(OCCCN2CCCC(C)C2)c(OC)c1 (stereo not given)	16µM*	8	-11%
Cc1cc(C)nc(N2N=C(C(C)(C)C)CC2=O)n1	6.3µM*	6	-4%
COc1ccccc1C(=O)CSc1n[nH]c(N)n1	11µM*	-1	-23%
CC(=O)c1cccc(NC(=O)Cn2nc(-c3ccccc3Cl)ccc2=O)c1	4%	·	·
O=C(Cn1c(N2CCN(c3ccccc3)CC2)nc2ccccc21)c1ccccc1	-7%	2	-12%
COc1ccc(OC)c(C2=NOC(C(=O)N3CCCc4ccccc43)C2)c1 (stereo not given)	11µM*	-11	-25%
Cc1nn(-c2c(Cl)cc(Cl)cc2Cl)c(=O)c2ccccc12	-11%	15	13µM*
CC(C)c1ccc(Nc2c(-c3ccsc3)nc3ccc(Cl)cn23)cc1	·	6	·
O=C(NCCc1ccncc1)Nc1ccccc1Cl	-2%	5	0%
O=C1/C(=C/c2cccnc2)Oc2cc(OS(=O)(=O)c3ccccc3)ccc21	3.2µM*	7	?
N#Cc1cc2c(nc1SCc1ccccc1)CCCC2=O	?	6	-21%
CCOC(=O)c1ccc(NC(=S)NCCCN2CCOCC2)cc1	-1%	·	·
Cc1ccc(C)c(C(=O)COC(=O)c2ccc(Br)o2)c1	-4%	-1	1%
COc1ccc2cc(C(c3nnnn3CCc3ccccc3)N3CCC(O)CC3)c(=O)[nH]c2c1 (stereo not given)	?	3	-15%
O=C1COc2ccc(C(=O)CSc3nnc(-c4cccs4)n3Cc3ccccc3)cc2N1	?	3	-24%
Cc1cc(Cl)ccc1N=C1N=C(N)c2ccccc21	5%	-8	-9%
COc1ccccc1-n1cc(-c2ccc(Cl)cc2)[nH]c1=O	11µM*	-4	-6%
CCOc1ccc(-n2c(Cc3cc(=O)[nH]c(=O)[nH]3)nnc2SCC(=O)Nc2nnc(C)s2)cc1	4%	·	·
Cc1cccc(Cn2c(=O)n(CCCC(=O)NCc3ccco3)c(=O)c3ccccc32)c1	?	·	-28%
Cc1ccccc1-n1c(SCC(=O)Nc2ccccc2)nc2nc3c(cc2c1=O)CCCC3	7.9µM*	1	-6%
O=C(c1cc2cc([N+](=O)[O-])ccc2s1)N1CCCCC1	14µM*	·	·
Cc1ccccc1/C(N)=N/O	12%	·	-11%
C/C(=C\C(=O)c1ccccc1)Nc1ccc2c(c1)OCO2	?	7	-17%
CCN(CC)S(=O)(=O)c1ccc2oc(C(=O)NCc3ccc(F)cc3)c(C)c2c1	0%	9	-9%
SMILES	ALDH1A1 inh	IMPase inh	HPGD inh
COc1cc2cc(CN(Cc3cccnc3)C(=O)NCc3ccccc3)c(=O)[nH]c2cc1OC	?	4	?
Cc1ccc(NC(=O)CN2C(=O)N/C(=C/c3cccn3-c3ccc(C(=O)O)cc3)C2=O)cc1	-8%	12	25µM*
O=C(NCC1CCCO1)C1CCN(C2CCN(C3CCCCCC3)CC2)CC1 (stereo not given)	1%	·	·
Cn1c(=O)n(C/C=C/c2ccccc2)c(=O)c2c1nc1n2CCCN1c1ccc(F)cc1	-5%	6	-25%
COC(=O)CCCCCCCCCCN1CCCCC1	-2%	11	-4%
CN1CCN(C(=O)N2CCNC2=O)CC1	11%	7	-7%
CCC(C)NCC(=O)Nc1ccc(S(N)(=O)=O)cc1 (stereo not given)	9%	·	·
CC(C)CN(C(=O)c1ccc(=O)n(C)n1)c1nc2ccccc2s1	?	12	?
COc1ccc(N=C2S/C(=C\c3cc(C)n(C)c3C)C(=O)N2CC(C)C)cc1	2.5µM*	17	-23%
Cc1ccc(NC(=O)Cc2c(O)c3ccccc3[nH]c2=O)c(C)c1	-16%	·	·
O/N=C1/CC/C(=N\O)c2nn(-c3ccccc3)nc21	-14%	6	-16%
COc1ccc(/C=C(/C#N)S(=O)(=O)c2ccc(C)cc2)cc1	-4%	3	25µM*
CCCC(=O)NCCc1c(I)[nH]c2ccc(OC)cc12	20µM*	·	·
CC(CC(=O)c1cccs1)CC(=O)c1cccs1	7.9µM*	5	13µM*
CNc1ccc(Br)cc(C(=O)/C=C/c2ccc(OC)cc2OC)c1=O	?	·	14µM*
O=C(NC1=NCCS1)c1ccc(Cl)c(S(=O)(=O)N2CCCCC2)c1	?	6	-14%
COC(=O)c1ccc(Nc2cc(C)nc3nc(C)nn23)cc1	7%	·	-26%
COc1ccccc1C(=O)Oc1ccc2c(c1)O/C(=C\c1ccncc1)C2=O	?	-5	-27%
N#Cc1ccccc1NC(=O)CSc1nc(-c2ccccc2)cc(C(F)(F)F)c1C#N	·	-14	·
O=C(COC(=O)C1CCN(S(=O)(=O)c2cccs2)CC1)NCc1ccccc1	-1%	·	·
Cc1ccccc1OCC(=O)N/N=C/c1cn(Cc2ccccc2)c2ccccc12	?	10	?
CCCCC(=O)Nc1cc([N+](=O)[O-])ccc1Cl	0%	·	-3%
N#Cc1c(NC(=S)NC(=O)Cc2cccs2)sc2c1CCCCC2	4µM*	-8	-27%
CC1CC(C)(C)NCc2ccccc21 (stereo not given)	0.56µM*	?	·
CCOc1ccc(C)cc1S(=O)(=O)N1CCCCC1	13%	-3	0%
SMILES	ALDH1A1 inh	IMPase inh	HPGD inh
COc1ccc2ccccc2c1CN1CCN(Cc2ccccc2)CC1	1%	11	-6%
FC(F)(F)c1ccccc1-c1cncnc1Nc1ccccc1	11%	·	0%
COC(=O)c1ccc(COc2ccccc2/C=C(\C#N)C(=O)Nc2ccc(C)cc2)cc1	7%	·	-3%
NC(=S)NNC(=O)C12CC3CC(CC(C3)C1)C2	?	·	-7%
Cc1csc(NC(=O)CSc2nc3sc(C)c(C)c3c(=O)[nH]2)n1	18µM*	-4	13µM*
Nc1cc(C(=O)OCC(=O)NCc2ccco2)ccc1Cl	?	-2	-25%
COc1cccc(NC(=O)CC2SC(=Nc3ccccc3)NC2=O)c1 (stereo not given)	-11%	5	-11%
Cc1ccc(/C=N/NC(=O)CSc2nnc(-c3ccc(Cl)cc3)n2-c2ccccc2)o1	10µM*	·	?
Cc1ccc(CN2CCN(/N=C/c3cc(Br)cc(Br)c3O)CC2)c(C)c1	-1%	5	-9%
O=C(O)c1cc(S(=O)(=O)Nc2cccc(F)c2)ccc1Cl	7%	·	-10%
O=[N+]([O-])c1ccc(/C([O-])=C(/C(=S)NCc2ccco2)[n+]2ccccc2)cc1	7.9µM*	·	·
CC#C[C@]1(O)CC[C@H]2C3CCC4=CC(=O)CCC4=C3[C@@H](c3ccc(N(C)C)cc3)C[C@@]21C (stereo not given in full)	6%	·	-8%
COc1ccc(C(=O)Cn2ccsc2=NC(C)=O)cc1	7%	·	·
